In ChEMBL document CHEMBL3988442, “University of Dundee, Small-Polar-MMV Screening Library” (2021):
For part of these data: Results with a measured potency or affinity are listed apart.

What was measured:
Parameters in all cases: scale not given: direction of the effect not stated beside the values
[1] = target: Protein translocase subunit SecA (Escherichia coli (strain K12)) (UniProt P10408); test: Assay to Identify E. coli SecA ATPase Inhibitors; assay type: functional; conditions: 30 µM
[2] = target: T1, Ubiquitin-activating enzyme e1, putative (Leishmania donovani (strain BPK282A1)) (UniProt E9BSI1); test: Leishmania donovani Ubiquitin Activating Enzyme (LdE1); assay type: functional; conditions: 30 µM
T1 sequence (whole entry): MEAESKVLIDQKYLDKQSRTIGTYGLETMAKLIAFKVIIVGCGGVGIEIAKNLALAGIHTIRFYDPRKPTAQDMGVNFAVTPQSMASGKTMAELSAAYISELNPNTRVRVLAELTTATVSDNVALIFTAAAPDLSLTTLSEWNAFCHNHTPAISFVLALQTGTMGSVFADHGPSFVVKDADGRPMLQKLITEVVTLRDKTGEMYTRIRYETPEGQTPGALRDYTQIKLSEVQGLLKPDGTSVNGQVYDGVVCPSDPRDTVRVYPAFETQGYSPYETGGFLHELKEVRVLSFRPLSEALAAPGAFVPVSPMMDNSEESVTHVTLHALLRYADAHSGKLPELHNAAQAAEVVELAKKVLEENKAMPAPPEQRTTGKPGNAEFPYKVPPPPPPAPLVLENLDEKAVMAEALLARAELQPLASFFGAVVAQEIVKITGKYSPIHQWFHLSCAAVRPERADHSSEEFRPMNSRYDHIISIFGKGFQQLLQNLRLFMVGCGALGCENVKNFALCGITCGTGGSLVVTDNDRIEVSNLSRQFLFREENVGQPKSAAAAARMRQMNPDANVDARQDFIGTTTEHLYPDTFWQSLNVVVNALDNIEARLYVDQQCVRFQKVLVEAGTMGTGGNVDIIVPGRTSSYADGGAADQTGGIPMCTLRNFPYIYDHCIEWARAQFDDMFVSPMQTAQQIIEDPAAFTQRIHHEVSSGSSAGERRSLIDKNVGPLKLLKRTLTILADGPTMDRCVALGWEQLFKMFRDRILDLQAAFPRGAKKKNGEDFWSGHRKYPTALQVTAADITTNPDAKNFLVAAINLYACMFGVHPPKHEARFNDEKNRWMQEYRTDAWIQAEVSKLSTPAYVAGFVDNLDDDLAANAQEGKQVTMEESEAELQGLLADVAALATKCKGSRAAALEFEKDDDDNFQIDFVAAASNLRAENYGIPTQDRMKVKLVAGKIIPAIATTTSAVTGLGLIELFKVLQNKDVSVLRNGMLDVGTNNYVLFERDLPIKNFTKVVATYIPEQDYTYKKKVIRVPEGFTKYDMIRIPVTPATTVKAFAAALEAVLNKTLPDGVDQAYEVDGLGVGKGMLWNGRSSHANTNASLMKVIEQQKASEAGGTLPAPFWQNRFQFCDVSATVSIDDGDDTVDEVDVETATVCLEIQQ

[3] = target: T2, Aspartate--tRNA(Asp/Asn) ligase (Mycobacterium tuberculosis (strain ATCC 25618 / H37Rv)) (UniProt P9WFW3); test: Assay for Asp RNA synthetase-1 from Mycobacterium tuberculosis; assay type: functional; conditions: 30 µM; note: in the data most compounds retested in dose-response had high values
T2 sequence (whole entry): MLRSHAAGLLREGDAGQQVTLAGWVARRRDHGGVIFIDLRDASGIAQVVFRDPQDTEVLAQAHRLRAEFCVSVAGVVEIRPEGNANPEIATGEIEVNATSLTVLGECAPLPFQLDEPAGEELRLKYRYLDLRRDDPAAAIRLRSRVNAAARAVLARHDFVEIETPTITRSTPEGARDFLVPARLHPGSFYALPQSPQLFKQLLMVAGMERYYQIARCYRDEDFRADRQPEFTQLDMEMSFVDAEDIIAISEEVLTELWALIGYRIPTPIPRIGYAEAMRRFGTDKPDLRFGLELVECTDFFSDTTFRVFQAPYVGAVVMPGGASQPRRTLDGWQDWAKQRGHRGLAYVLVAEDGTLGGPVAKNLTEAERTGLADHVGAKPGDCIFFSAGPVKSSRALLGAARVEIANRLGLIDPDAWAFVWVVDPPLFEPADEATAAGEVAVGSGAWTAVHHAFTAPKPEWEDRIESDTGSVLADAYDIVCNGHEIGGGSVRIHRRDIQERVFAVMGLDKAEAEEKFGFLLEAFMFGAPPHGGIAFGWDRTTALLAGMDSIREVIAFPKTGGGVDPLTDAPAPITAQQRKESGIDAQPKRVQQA

[4] = target: AMP-activated protein kinase, AMPK (Homo sapiens) (UniProt P54646+O43741+P54619+Q9UGJ0+Q9Y478+Q13131+Q9UGI9); test: AMP-dependent Kinase enzyme assay. An in vitro enzyme assay that detects ADP turnover that is directly proportional to AMPK activity. This uses naive AMPK that is activated during the assay with MK-8722; assay type: functional; conditions: 30 µM
[5] = target: Sialic acid-binding Ig-like lectin 9 (Homo sapiens) (UniProt Q9Y336); test: Hs-Siglec9 ALPHAscreen SOP 20170721; conditions: 10 µM
Chain of Sialic acid-binding Ig-like lectin 9 (Homo sapiens) (Q9Y336 whole entry): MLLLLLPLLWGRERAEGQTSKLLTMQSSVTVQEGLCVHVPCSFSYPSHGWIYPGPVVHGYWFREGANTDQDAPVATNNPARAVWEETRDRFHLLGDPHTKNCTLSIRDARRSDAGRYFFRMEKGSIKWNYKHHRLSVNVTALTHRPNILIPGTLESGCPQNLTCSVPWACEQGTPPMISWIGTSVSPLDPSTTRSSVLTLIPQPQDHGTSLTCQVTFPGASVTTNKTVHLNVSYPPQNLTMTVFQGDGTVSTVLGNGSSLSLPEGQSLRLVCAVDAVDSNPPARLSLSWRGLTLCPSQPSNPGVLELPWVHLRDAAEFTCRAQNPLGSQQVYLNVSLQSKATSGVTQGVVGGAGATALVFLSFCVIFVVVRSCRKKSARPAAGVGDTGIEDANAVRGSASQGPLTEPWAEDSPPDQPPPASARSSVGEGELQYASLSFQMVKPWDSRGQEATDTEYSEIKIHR

Trypanosoma cruzi = test: Trypanosoma cruzi phosphomannomutase and mannose-1-phosphate guanylyltransferase assay; assay type: functional; conditions: 10 µM
[6] = target: T3, Arginase-2, mitochondrial (Homo sapiens) (UniProt P78540); test: in vitro enzyme assay to detect the production of urea directly proportional to the activity of Arginase II; assay type: functional; conditions: 33.3 µM; note: in the data most compounds retested in dose-response had high values
T3 sequence (whole entry): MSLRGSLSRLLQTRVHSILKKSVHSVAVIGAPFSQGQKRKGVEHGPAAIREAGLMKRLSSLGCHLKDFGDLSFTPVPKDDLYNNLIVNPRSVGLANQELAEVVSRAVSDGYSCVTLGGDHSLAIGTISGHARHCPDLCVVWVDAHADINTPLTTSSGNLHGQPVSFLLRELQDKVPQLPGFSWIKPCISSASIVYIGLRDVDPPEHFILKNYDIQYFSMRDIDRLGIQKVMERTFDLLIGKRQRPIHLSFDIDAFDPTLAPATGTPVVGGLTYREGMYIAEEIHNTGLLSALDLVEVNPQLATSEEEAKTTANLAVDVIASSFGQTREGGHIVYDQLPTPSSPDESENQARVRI

[7] = target: T4, Proteasome subunit beta (Trypanosoma cruzi) (UniProt O96673); test: Trypanosoma cruzi proteasome chymotrypsin-like activity (TcProtChymo) assay.; note: in the data most compounds retested in dose-response had high values; assay type: functional; conditions: 9.37 µM
T4 sequence (whole entry): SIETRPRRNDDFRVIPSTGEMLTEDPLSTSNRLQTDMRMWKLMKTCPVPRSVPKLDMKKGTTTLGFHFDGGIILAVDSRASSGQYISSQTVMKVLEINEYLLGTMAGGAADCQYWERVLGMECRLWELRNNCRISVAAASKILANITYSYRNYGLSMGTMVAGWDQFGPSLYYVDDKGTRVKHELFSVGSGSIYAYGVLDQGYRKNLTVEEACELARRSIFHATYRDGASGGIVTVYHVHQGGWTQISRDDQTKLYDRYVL

Homo sapiens = species on record: Homo sapiens; test: To identify inhibition of the IFN signalling (Jak-Stat) pathway via expression of an eGFP reporter gene under the control of an IFN-stimulated response element (ISRE) containing MxA promoter.; assay type: functional; conditions: 30 µM
[8] = target: Shiga toxin 2 (Escherichia coli O157:H7) (UniProt P09385+P09386); test: E. coli 0.157:H7 Shiga Toxin SOP - stx2 screening assay; assay type: functional; conditions: 30 µM
[9] = target: T5, Tyrosyl-tRNA synthetase, putative (Trypanosoma cruzi (strain CL Brener)) (UniProt Q4DSP6); test: Trypanosoma cruzi tyrosyl tRNA synthetase (TcYRS) _High Tyrosine SOP; assay type: functional; conditions: 30 µM; note: in the data most compounds retested in dose-response had high values
T5 sequence (whole entry): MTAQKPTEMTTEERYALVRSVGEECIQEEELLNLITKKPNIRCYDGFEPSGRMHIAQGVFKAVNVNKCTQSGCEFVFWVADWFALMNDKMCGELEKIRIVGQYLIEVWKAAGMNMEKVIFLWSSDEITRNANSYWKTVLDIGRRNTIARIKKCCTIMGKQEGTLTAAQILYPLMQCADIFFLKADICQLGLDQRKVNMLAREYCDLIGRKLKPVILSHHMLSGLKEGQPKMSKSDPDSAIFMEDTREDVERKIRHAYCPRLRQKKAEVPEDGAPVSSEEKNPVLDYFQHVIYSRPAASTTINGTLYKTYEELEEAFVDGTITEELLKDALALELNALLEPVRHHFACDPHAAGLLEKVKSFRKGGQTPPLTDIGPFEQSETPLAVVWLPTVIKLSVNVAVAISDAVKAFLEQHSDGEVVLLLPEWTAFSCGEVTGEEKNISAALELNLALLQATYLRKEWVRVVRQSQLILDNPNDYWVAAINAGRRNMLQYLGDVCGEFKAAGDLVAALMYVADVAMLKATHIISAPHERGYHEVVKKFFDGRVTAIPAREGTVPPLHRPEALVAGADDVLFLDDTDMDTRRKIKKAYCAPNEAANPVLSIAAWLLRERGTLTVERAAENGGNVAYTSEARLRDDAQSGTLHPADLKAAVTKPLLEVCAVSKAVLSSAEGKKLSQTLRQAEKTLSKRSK

[10] = target: T5, Tyrosyl-tRNA synthetase, putative (Trypanosoma cruzi (strain CL Brener)); test: Trypanosoma cruzi tyrosyl tRNA synthetase (TcYRS) SOP; assay type: functional; conditions: 30 µM
[11] = target: Chromo domain-containing protein 1 (Saccharomyces cerevisiae (strain ATCC 204508 / S288c) (Baker's yeast)) (UniProt P32657); test: ScCHD-1 Enzyme Inhibition Assay; assay type: functional; conditions: 30 µM; note: in the data most compounds retested in dose-response had high values
Chain of Chromo domain-containing protein 1 (Saccharomyces cerevisiae (strain ATCC 204508 / S288c) (Baker's yeast)) (P32657 whole entry, the tested form may be a part): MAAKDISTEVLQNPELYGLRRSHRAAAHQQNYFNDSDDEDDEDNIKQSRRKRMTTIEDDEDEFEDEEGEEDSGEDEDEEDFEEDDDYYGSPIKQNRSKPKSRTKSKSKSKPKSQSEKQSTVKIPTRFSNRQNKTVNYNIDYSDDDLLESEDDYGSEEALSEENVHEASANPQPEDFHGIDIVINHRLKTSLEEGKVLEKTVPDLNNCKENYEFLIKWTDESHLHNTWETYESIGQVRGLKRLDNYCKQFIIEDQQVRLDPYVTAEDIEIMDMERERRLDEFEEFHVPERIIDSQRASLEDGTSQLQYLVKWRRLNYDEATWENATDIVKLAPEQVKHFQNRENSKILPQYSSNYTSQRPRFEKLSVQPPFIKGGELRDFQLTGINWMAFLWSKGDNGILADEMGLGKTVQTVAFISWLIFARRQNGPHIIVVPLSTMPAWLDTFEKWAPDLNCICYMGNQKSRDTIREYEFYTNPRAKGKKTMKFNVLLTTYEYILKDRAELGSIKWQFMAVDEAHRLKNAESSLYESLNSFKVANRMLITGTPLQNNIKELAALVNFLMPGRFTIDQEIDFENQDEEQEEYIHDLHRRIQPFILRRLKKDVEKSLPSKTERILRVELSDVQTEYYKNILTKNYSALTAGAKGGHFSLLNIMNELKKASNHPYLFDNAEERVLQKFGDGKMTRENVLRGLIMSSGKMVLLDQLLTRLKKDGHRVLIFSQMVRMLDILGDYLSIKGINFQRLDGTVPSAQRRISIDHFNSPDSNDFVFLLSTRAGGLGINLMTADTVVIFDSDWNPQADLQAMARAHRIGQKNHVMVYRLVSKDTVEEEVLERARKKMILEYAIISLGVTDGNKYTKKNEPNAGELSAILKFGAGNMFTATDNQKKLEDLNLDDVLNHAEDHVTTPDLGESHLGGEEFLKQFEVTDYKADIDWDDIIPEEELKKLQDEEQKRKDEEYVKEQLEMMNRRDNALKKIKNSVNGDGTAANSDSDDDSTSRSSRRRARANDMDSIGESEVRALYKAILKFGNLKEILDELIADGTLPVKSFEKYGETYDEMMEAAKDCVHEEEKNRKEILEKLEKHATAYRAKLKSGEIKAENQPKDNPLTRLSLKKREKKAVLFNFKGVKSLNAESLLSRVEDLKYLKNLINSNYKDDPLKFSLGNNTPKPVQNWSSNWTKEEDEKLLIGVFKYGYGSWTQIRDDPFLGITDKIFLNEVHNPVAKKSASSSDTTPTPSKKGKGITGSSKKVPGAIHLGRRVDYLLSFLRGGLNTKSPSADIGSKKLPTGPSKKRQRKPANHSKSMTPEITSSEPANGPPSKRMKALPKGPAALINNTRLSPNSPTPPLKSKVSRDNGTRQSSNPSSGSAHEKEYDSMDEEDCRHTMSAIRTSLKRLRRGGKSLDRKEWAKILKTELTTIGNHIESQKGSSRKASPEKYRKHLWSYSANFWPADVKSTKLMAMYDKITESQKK

Chain of Protein translocase subunit SecA (Escherichia coli (strain K12)) (P10408 whole entry): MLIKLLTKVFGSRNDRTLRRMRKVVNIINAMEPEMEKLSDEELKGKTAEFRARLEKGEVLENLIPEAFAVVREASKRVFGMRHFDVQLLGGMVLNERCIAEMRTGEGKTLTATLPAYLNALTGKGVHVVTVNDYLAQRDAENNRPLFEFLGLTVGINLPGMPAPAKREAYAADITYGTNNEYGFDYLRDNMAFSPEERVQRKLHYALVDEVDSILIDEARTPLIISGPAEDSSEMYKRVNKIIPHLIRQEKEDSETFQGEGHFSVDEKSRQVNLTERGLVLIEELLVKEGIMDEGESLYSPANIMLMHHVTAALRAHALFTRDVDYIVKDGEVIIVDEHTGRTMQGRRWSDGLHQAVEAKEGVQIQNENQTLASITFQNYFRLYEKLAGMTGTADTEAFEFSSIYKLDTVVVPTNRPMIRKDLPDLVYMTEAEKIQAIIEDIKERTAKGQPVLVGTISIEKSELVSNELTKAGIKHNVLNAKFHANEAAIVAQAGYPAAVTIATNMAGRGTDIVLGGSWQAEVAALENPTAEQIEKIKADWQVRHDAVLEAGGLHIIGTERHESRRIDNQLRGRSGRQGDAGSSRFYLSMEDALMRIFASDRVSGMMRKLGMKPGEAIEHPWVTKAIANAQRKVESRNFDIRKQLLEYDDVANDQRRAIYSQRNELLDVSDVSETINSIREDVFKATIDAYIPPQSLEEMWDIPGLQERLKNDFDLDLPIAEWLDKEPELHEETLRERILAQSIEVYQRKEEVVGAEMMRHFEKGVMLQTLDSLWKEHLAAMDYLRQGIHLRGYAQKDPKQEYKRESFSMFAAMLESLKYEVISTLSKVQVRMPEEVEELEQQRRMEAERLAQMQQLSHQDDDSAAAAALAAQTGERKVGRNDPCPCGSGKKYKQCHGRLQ

SMILES	Percent Effect [1]	Percent Effect [2]	Percent Effect [3]	Percent Effect [4]	Percent Effect [5]	Percent Effect (Trypanosoma cruzi)	Percent Effect [6]	Percent Effect [7]	Percent Effect (Homo sapiens)	Percent Effect [8]	Percent Effect [9]	Percent Effect [10]	Percent Effect [11]
c1cc(CN2CCO[C@H]3[C@H](OCC4CCCC4)CC[C@@H]32)ccn1	-2.78%	5.41%	5.76%	0.694%	-1.13%	-3.81%	1.59%	19%	24.5%	1.34%	-2.16%	7.69%	2.01%
c1ccc(OC[C@@H]2CCC[C@@]23CNCCO3)nc1	-2.73%	5.41%	9.49%	130%	-8.96%	-4.79%	-7.33%	17.9%	24.8%	-5.1%	1.08%	2.56%	-0.951%
Cc1nc(NCC2CC2)nc2c1COCC21CCN(C)C1 (configuration not stated)	-1.26%	18.7%	-1.49%	0.667%	-4.41%	2.17%	46.4%	19.1%	2.6%	2.88%	4.25%	16.7%	-6.2%
CC(C)NC(=O)[C@H]1C[C@@H]2[C@@H](C1)OCCN2Cc1cccnc1	1.37%	-5.33%	3.61%	10.3%	6.39%	-4.25%	-52.9%	1.54%	7.17%	-9.38%	3.12%	2.5%	-0.286%
CCOCC(O)CN1CCN(C(=O)Cc2ccc(C)nc2)CC1 (configuration not stated)	-0.896%	18.4%	-0.811%	1.93%	7.02%	-3.38%	3.83%	15.9%	10.3%	27%	11.3%	17.1%	-5.52%
Cc1ccc(CN2CCC3(CC2)C(=O)N(C)c2ccccc23)s1	-4.09%	8.11%	7.84%	-1.34%	6.95%	-0.781%	2.08%	16.8%	20.4%	-2.26%	7.92%	11%	5.6%
CC(C)CN1CCC2(C1)CN(c1ncccn1)C2	-1.21%	13.3%	3.02%	6.7%	-5.1%	-3.15%	-3.03%	10.3%	5.15%	-15.1%	5.32%	11.5%	-4.75%
CCN1C[C@H]2[C@@H](C1)N(S(=O)(=O)c1cccnc1)CC[C@H]2OC	-0.0411%	5.33%	1.49%	5.24%	-6.52%	-5.91%	-2.56%	4.49%	14.5%	-25%	-3.19%	-3.85%	-1.11%
O=C1CC2(CCN(CC3CC3)C2)CN1c1cccnc1 (configuration not stated)	-0.0321%	8.11%	1.57%	-3.31%	8.46%	-5.18%	7.2%	11.4%	-22.5%	-25.7%	10.8%	11.1%	-7.21%
